Assay outcomes (PubChem BioAssay)
An excerpt weighted towards active compounds, which were near 11% of everything screened.
ALOX12 inhib – qHTS Assay for Inhibitors of 12-hLO (12-human lipoxygenase) | Potency, µM (highest dose often 57.1 µM), actives largely listed as inhibitors | purified 12-hLO, xylenol orange hydroperoxide absorbance | hit rate 0.12% among 150,000 | Polyunsaturated fatty acid lipoxygenase ALOX12 (Homo sapiens), P18054; active means well fitted curve in the direction sought with a large enough effect; inconclusive means small, poorly fitted or top-dose-only effect, or another doubt; inactive means no such curve, though single readings can be large; an effect the other way counts as inactive or inconclusive; further: nearly all actives have a fitted effect of over 55% in size
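Xylenol orange chromogenic assay: hydroperoxide from 12hLO oxidises Fe(II), giving red-shifted Fe(III)-XO absorbance. Conditions: 150 nM enzyme, 40 uM arachidonic acid, 25 mM Hepes pH 7.0, 0.01% Triton X-100, 30 min, room temperature.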
IMPase Li inh – qHTS Assay for Identifying the Cell-Membrane Permeable IMPase Inhibitors: Potentiation with Lithium | CHO-M1 cells, IP1 TR-FRET (IP-One), carbachol + lithium | Potency, µM (doses to about 59.4 µM), hits mostly inhibitors | hit rate 0.35% among 210,000; active means well fitted curve in the direction sought with a large enough effect; inconclusive means small, poorly fitted or top-dose-only effect, or another doubt; inactive means no such curve, though single readings can be large; an effect the other way counts as inactive or inconclusive;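 further: IP1 builds up when IMPase is blocked and the TR-FRET signal falls; nearly all actives have a fitted effect of over 50% in size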
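Readout is a homogeneous TR-FRET IP1 immunoassay (Ex 320, Em 665 and 620), where raised cytosolic IP1 lowers signal. Cells were CHO-M1 treated 30 min at 37C with test compounds plus a little lithium; AC50 values came from Hill-equation fitting.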
ALDH1A1 block – qHTS Assay for Inhibitors of Aldehyde Dehydrogenase 1 (ALDH1A1); Aldehyde dehydrogenase 1A1 (Homo sapiens), P00352; Purified ALDH1A1, NADH fluorescence, propionaldehyde substrate; Potency, µM (titrated, usually from 75.3 µM), usual class: inhibitors; hit rate 7.3% among 220,000; AID 1030, 2008
Target sequence (P00352 whole entry, looked up): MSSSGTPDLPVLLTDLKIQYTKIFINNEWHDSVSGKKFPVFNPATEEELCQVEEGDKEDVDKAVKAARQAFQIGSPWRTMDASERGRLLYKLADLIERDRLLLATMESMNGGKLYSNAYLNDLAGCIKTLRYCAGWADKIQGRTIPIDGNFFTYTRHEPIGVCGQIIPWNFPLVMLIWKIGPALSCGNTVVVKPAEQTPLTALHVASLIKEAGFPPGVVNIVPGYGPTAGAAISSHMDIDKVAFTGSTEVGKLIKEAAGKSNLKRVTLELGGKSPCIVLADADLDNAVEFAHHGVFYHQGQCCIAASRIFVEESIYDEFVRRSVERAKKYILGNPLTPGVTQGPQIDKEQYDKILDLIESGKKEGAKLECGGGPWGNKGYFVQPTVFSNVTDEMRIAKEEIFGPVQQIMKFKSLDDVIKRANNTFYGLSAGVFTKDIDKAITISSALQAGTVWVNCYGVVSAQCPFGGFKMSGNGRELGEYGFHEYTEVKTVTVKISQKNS
IMPase inh – qHTS Assay for Identifying the Cell-Membrane Permeable IMPase Inhibitors; Inositol monophosphatase 1 (Rattus norvegicus), P97697; CHO-M1 cells, IP1 accumulation, HTRF TR-FRET ratio; inhibition (IP1 accumulation), % at 46.1 µM; 120,000 tested, under 10 active; active means well fitted curve in the direction sought with a large enough effect in the signal ratio, not every such curve was filed as active; inconclusive means small, poorly fitted or top-dose-only effect, or a change in a side signal; inactive means no such curve, though single readings can be large or run the other way; the % refers to the signal ratio;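 further: cells stimulated with carbachol in lithium chloride buffer; higher means more IMPase inhibition seen as more IP1 and lower FRET ratio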
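Measured: the HTRF emission ratio (665/620 nm) plus the 620 nm donor channel, each fitted to the Hill equation to give AC50. Cells were CHO-M1 given compounds up to 46 uM and a 30 min carbachol stimulation at 37C.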
PNC inhibitor – High Content Assay for Compounds that inhibit the Assembly of the Perinucleolar Compartment. PC3M PTB-GFP, PNC prevalence imaging, 16 h; stronger effect = lower value. activity change (PNC), negative = inhibition, % at 10 µM. hit rate 3.1% among 140,000. AID 2417, 2010;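 active means readout at or below -70, meaning at least 70% loss of cells showing the perinucleolar compartment, a nuclear body marking cancer cells; inconclusive means readout between -30 and a set limit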
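Compounds are pinned in duplicate onto adhered PC3M cells stably expressing GFP-tagged PTB and incubated 16 h at 37 C. Cells are then fixed, nuclei stained with Hoechst, and PNC-positive cells counted.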
HPGD inh – qHTS Assay for Inhibitors of HPGD (15-Hydroxyprostaglandin Dehydrogenase); purified HPGD, NADH fluorescence kinetic, PGE2 substrate; Potency, µM, usual class: inhibitors; hit rate 4.3% among 150,000; AID 894, 2007
Target sequence (P15428 whole entry, looked up): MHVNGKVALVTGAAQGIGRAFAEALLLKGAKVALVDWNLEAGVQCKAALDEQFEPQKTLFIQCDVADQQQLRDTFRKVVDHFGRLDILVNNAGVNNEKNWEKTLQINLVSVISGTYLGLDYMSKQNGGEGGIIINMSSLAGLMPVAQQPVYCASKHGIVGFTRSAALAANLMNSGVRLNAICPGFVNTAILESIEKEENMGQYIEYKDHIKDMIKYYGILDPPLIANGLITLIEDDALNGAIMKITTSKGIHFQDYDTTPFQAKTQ
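NADH formation kinetics: reaction with 30 uM PGE2 and 1 mM NAD+ (final), 20 nM enzyme, Tris-HCl pH 8 with Tween 20, after 15 min compound preincubation at room temperature. Fluorescence change, last versus first of five reads.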
Of the large screens only hits and unclear results are named; the others gave an inactive call. Unless noted, the call rests on the fitted dose curve; in most records, active means well fitted inhibition curve with a large enough effect (not every such curve was filed as active); inconclusive means small, poorly fitted or top-dose-only effect, or another doubt; inactive means no such curve, though single readings can be large or run the other way.

COCCN(C(=O)Nc1ccccc1)c1ccccc1C	PNC inhibitor -100
CC(C)(C)C(=O)Nc1sc2c(c1C#N)CCC2	none (no result: ALOX12 inhib, IMPase inh, PNC inhibitor, HPGD inh)
CC1(C)CC(=O)C=C(NC2CCCCCCC2)C1	none
O=C1CC(N2CCC(c3nc4ccccc4o3)CC2)C(=O)N1c1cc(Cl)cc(Cl)c1 (configuration not stated)	ALDH1A1 block 4µM
COC(=O)Cc1nnc(NC(=O)c2ccccc2)s1	PNC inhibitor -95 (no result: IMPase Li inh, HPGD inh)
Cc1ccc(-c2nc(N)sc2CC(=O)OCC(=O)NCC2CCCO2)cc1 (configuration not stated)	ALDH1A1 block inconclusive, HPGD inh 32µM (no result: IMPase inh)
O=C(CCc1nc(-c2ccccc2)no1)NCC1CCCO1 (configuration not stated)	ALDH1A1 block inconclusive, HPGD inh 25µM
CC1(C)OC(=O)N(Cc2ccco2)C1(C)O (configuration not stated)	ALDH1A1 block 17.8µM
CS(=O)(=O)N(Cc1ccccc1)c1ccc(C(=O)Nc2cccnc2)cc1	PNC inhibitor -100
CCC/C=C(\CCC)C(NS(=O)(=O)c1cccc2cccnc12)c1ccc(-c2ccccc2)cc1 (configuration not stated)	none (no result: IMPase inh, PNC inhibitor)
CC(=C1C(=O)c2ccccc2C1=O)N1CCN(C/C=C/c2ccccc2)CC1	ALDH1A1 block 8.9µM
COc1cc(OC)c(C2=NOC(C(=O)N3CCc4ccccc4C3)C2)cc1Cl (configuration not stated)	HPGD inh 11µM
c1cncc(-c2noc(-c3cccc4ccccc34)n2)c1	ALDH1A1 block inconclusive, HPGD inh inconclusive
O=C1C=C(NCCO)C(=O)c2cnccc21	none (no result: IMPase inh, PNC inhibitor)
O=C(CC1CS(=O)(=O)CC1CC(=O)Oc1ccccc1F)Oc1ccccc1F (configuration not stated)	ALDH1A1 block 7.08µM (no result: IMPase inh)
CCCCS(=O)(=O)N1CCc2nc(-c3ccccc3)c3c(c2C1)CO[C@@H](C)C3	none (no result: IMPase inh, PNC inhibitor)
Cc1ccc(Nc2nc(N)nc(CN3CCN(c4ccccc4F)CC3)n2)cc1	ALDH1A1 block 32µM
O=C(O)c1ccccc1C(=O)N(Cc1ccccc1)Cc1ccccc1	none
O=C(COC(=O)CC12CC3CC(CC(C3)C1)C2)Nc1ncc(Cl)cc1Cl	none
O=C(Nc1ccc2c(c1)OCCO2)c1ccc(Br)o1	ALDH1A1 block inconclusive, HPGD inh 28.2µM
O=C(Nc1ccc2c(c1)OCCO2)C1CCN(C(=O)c2ccccc2)CC1	ALDH1A1 block 14µM, PNC inhibitor -105
N#Cc1c(NC(=S)NC(=O)Cc2cccs2)sc2c1CCCCC2	ALDH1A1 block 4µM
COc1ccc(Cn2nnnc2C(c2ccncc2)N2CCOCC2)cc1 (configuration not stated)	ALDH1A1 block 28.2µM, PNC inhibitor -99.5
O=C(CCc1ccccc1)NCCC1=CCCCC1	PNC inhibitor inconclusive, HPGD inh 25µM (no result: IMPase inh)
C=C(C)C1CC=C(C)C(OC(C)=O)C1 (configuration not stated)	none (no result: IMPase inh, PNC inhibitor)
CCCN(CCC)C(=O)Cn1c(=O)n(Cc2ccc(C(=O)NCCc3ccc(OC)c(OC)c3)cc2)c(=O)c2ccccc21	none (no result: ALOX12 inhib, IMPase Li inh, ALDH1A1 block, PNC inhibitor, HPGD inh)
Cc1cc(CNC(=O)[C@@H]2C[C@H]2[C@@H](NP(=O)(c2ccccc2)c2ccccc2)c2ccccc2)nn1C	none (no result: IMPase inh, PNC inhibitor)
CCOC(=O)C(C)Sc1nc2c(c(=O)[nH]c(=O)n2C)n1CCc1ccccc1 (configuration not stated)	ALDH1A1 block 13µM
CCCCC(=O)NC1=NC(=O)C(C)(C)S1	none
Cc1sc(NC(=O)c2cccs2)c(C(=O)OC(C)C)c1C	ALDH1A1 block inconclusive, PNC inhibitor -100.0, HPGD inh inconclusive
O=C(COc1ccc(Br)cc1)c1ccc2c(c1)CCCC2	none
COc1cc2c(cc1OC)C(C(=O)c1ccc(OC)c(OC)c1O)=NCC2	HPGD inh inconclusive (no result: ALOX12 inhib, IMPase inh, PNC inhibitor)
COc1cc(/C=C2\CC/C(=C\c3cc(OC)c(O)c(OC)c3)C2=O)cc(OC)c1O	HPGD inh inconclusive (no result: IMPase inh)
O=C(/C=C/c1ccccc1)N1CCN(Cc2nc3ccccc3c(=O)[nH]2)CC1	ALDH1A1 block inconclusive, HPGD inh 32µM
O=C(O)[C@@H]1C[C@@H](C(=O)O)N1	none (no result: PNC inhibitor)
CCN(Cc1ccccc1)S(=O)(=O)c1ccc2c(c1)NC(=O)CC(=O)N2	ALDH1A1 block 14µM (no result: ALOX12 inhib, IMPase inh, PNC inhibitor, HPGD inh)
O=S(=O)(O)c1cc(O)c2c(N=Cc3ccccc3O)cc(S(=O)(=O)O)cc2c1	ALDH1A1 block inconclusive (no result: IMPase inh, PNC inhibitor)
O=C(CNC(=O)c1ccc(F)cc1)N/N=C/c1ccc(O)c([N+](=O)[O-])c1	ALDH1A1 block inconclusive, HPGD inh 25µM
CC(C)CN(C#N)c1nc(N2CCOCC2)nc(N2CCOCC2)n1	ALDH1A1 block 7.94µM, PNC inhibitor inconclusive
COc1nc(OC)nc(N2CCC(NC(=O)C(Cc3ccc(C(C)C)cc3)NC(C)=O)CC2)n1 (configuration not stated)	none
Cc1ncc2c(c1O)COP(=O)(O)OC2	none (no result: PNC inhibitor)
Cc1cc(OCC(=O)Nc2ccc(F)c(F)c2)nc(C(C)C)n1	ALDH1A1 block 25.1µM
C=CCNC(=S)N1CCN(c2cccc(C(F)(F)F)c2)CC1	PNC inhibitor -113.4 (no result: IMPase inh)
c1ccc(-c2ccccc2-c2nc(-c3cccnc3)no2)cc1	ALDH1A1 block inconclusive, PNC inhibitor -101.4
COc1ccc(/C=C2\C(=O)N(c3c(Cl)cc(Cl)cc3Cl)N=C2NC(=O)c2cccc([N+](=O)[O-])c2)cc1	ALDH1A1 block inconclusive, HPGD inh 22.4µM (no result: IMPase inh)
Fc1cc2[nH]c(=S)[nH]c2cc1Cl	ALDH1A1 block 32µM (no result: ALOX12 inhib, IMPase Li inh, IMPase inh, PNC inhibitor, HPGD inh)
